# Records with an inconclusive call do not appear. Unmarked numbers belong to inactive results. Activity calls are given as the source filed them. The call rests on the fitted dose curve; in most records, active means well fitted inhibition curve with a large enough effect; inconclusive means small, poorly fitted or top-dose-only effect; inactive means flat fitted curve, though single readings scatter.
# Tested on: CP203
# Assay: qHTS profiling for inhibitors of Plasmodium falciparum proliferation (AID 504749); further: nearly all actives have a fitted effect of over 60% in size;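 on activity, negative = inhibition: 0% = DMSO vehicle and full inhibition = artemisinin control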
# Conditions: P. falciparum in erythrocytes, SYBR Green DNA, 72 h; series mostly up to 28.7 µM; activity, negative = inhibition: at the top concentration
# From the text: NIH National Institute of Allergy and Infectious Diseases [NIAID] NIH Chemical Genomics Center [NCGC] MLPCN Grant: None Assay Provider: Xinzhuan Su, NIAID NCGC Assay Overview: Plasmodium falciparum is a virulent malarial parasite that kills 1-2 million people worldwide each year. Transmitted by mosquitoes, the sporozoite form of the parasite enters the blood stream to infect hepatocytes, where they become merozoites that infect red blood cells (erythrocytes). Within erythrocytes, merozoites begin a […] cycle of growth and division, after which the parasite is released to infect new red blood cells. Gametocytes, which form within erythrocytes as well, circulate in the bloodstream and are ingested by the mosquito, thereby completing the life cycle. To profile malarial isolates for differential chemical responses and to identify inhibitors of malarial growth, an assay that measures P. falciparum growth and replication within erythrocytes was employed. This assay uses a DNA binding fluorescent dye (SYBR Green) to detect parasite DNA following cell lysis. Because mature erythrocytes lack DNA, only Plasmodium-derived DNA is detected.
# NCGC Assay Protocol Summary: The SYBR Green viability assay was adapted from a method described previously (Plouffe et al., 2008). For screening 3 ul culture medium was dispensed into 1536 well black clear bottom plates (Aurora Biotechnologies) using a Multidrop Combi (Thermo Fisher Scientific Inc.), 23 nL compounds in DMSO were added by a pin tool (Kalypsys), and 5 ul of erythrocytes infected with P. falciparum (0.3% parasitemia, 2.5% hematocrit final concentration) were added. The plates were incubated at 37 C in a humidified incubator in 5% CO2 for 72 h, and 2 ul lysis buffer (20 mM Tris HCl, 10 mM EDTA, 0.16% saponin, 1.6% triton X, 10X SYBR Green I supplied as 10,000X […] by Invitrogen) was added to each well. The plates were mixed for 25 sec with gentle shaking and incubated overnight at room temperature in the dark. The following morning, fluorescence intensity at 485(14) nm excitation and 535(25) nm emission wavelengths was measured on an EnVision (Perkin Elmer) plate reader. Plate reads were normalized relative to the control inhibitor (0.29 uM artemisinin) and vehicle (DMSO) wells present on each plate and then corrected by an algorithm using vehicle-only control plates at the beginning and end of the compound plate stack.
# Potency means the concentration at half of the fitted maximal effect.
SMILES,"activity, negative = inhibition",Potency
CCCC(C)(COC(N)=O)COC(=O)NC(C)C (stereo not given),-3.12%,–
Cc1ccc(S(=O)(=O)N[C@@H](CCCCN)C(=O)CCl)cc1,-18.3%,–
CCC1(C2=NCCN2)Cc2ccccc2O1 (stereo not given),–,10.7 µM (active)
Fc1ccc(C(OCCN2CCN(CCCc3ccccc3)CC2)c2ccc(F)cc2)cc1,–,12 µM (active)
CC1OC(C)OC(C)O1 (stereo not given),–,inactive
Clc1cccc(N2CCNCC2)c1,-15.6%,–
N#CC(C#N)=Cc1ccc(O)c(O)c1,-13.4%,–
CC(C)(C)CC(C)(C)c1ccc(O)cc1,-8.18%,–
C[C@]12C/C(=C/O)C(=O)C[C@@H]1CC[C@@H]1[C@@H]2CC[C@@]2(C)[C@H]1CC[C@]2(C)O,-12.1%,–
CC[N+]1(C)CCCC(OC(=O)C(O)(c2ccccc2)c2ccccc2)C1 (stereo not given),6.45%,–
CC(=O)[C@H]1CC[C@H]2[C@@H]3CC[C@H]4C[C@H](O)CC[C@]4(C)[C@H]3C(=O)C[C@]12C,0.784%,–
CN1C(=S)CN=C(c2ccccc2)c2cc(Cl)ccc21,-6.74%,–
CC[C@@H](CO)NC(=O)[C@@H]1C=C2c3cccc4[nH]cc(c34)C[C@H]2N(C)C1,6.86%,–
CC[N+](CC)(CC)CC,9.8%,–
Oc1cc(Cl)ccc1Oc1ccc(Cl)cc1Cl,–,15.1 µM (active)
FC(F)(F)c1cccc(C2=CCN(CCc3ccc4ccccc4c3)CC2)c1,1.73%,–
CCOP(=S)(OCC)Oc1cc(C)nc(C(C)C)n1,-10.2%,–
CCN(C(C)=O)c1cccc(-c2ccnc3c(C#N)cnn23)c1,0.971%,–
C=C(C)[C@H]1Cc2c(ccc3c2O[C@@H]2COc4cc(OC)c(OC)cc4[C@@H]2C3=O)O1,-1.2%,–
N[C@@H](Cc1ccc(N(CCCl)CCCl)cc1)C(=O)O,-10.5%,–

SMILES,"activity, negative = inhibition",Potency
NCC(CC(=O)O)c1ccc(Cl)cc1 (stereo not given),-7.73%,–
Oc1ccc(Cl)cc1Cc1ccccc1,–,16.9 µM (active)
C#CCOC(C(=O)OCCN(C)C)(c1ccccc1)c1ccccc1,8.06%,–
COc1ccc(C(=O)c2c(C)n(CCN3CCOCC3)c3ccccc23)cc1,-0.734%,–
C=C1CC[C@@]2(O)[C@H]3Cc4ccc(O)c5c4[C@@]2(CCN3CC2CC2)[C@H]1O5,-17.4%,–
Oc1cccc2cccnc12,0.441%,–
CC(C)CC(N(C)C)C1(c2ccc(Cl)cc2)CCC1 (stereo not given),0.661%,–
NCC(O)c1ccc(O)cc1 (stereo not given),-3.26%,–
CCCN1CCC[C@@H]2Cc3[nH]ncc3C[C@H]21,-1.49%,–
c1ccc2c(c1)OCC(C1=NCCN1)O2 (stereo not given),-4.93%,–
c1ccc(C2CC2)c(OCC2=NCCN2)c1,-1.86%,–
NP(N)(=O)NC(=O)c1ccc(F)cc1,11.9%,–
O=C1NCN(c2ccccc2)C12CCN(CC1COc3ccccc3O1)CC2 (stereo not given),-5.9%,–
NCC1(CC(=O)O)CCCCC1,1.4% [at 12.8 µM],–
OCCOc1ccccc1,-19.4%,–
COc1ccccc1N1CCNCC1,0.769%,–
CC(=O)Nc1cc([As](=O)(O)O)ccc1O,3.58%,–
O=C(O)c1ccc2[nH]cc(CCCCN3CC=C(c4ccccc4)CC3)c2c1,-8.73%,–
CCC(C(N)=O)N1CCCC1=O (stereo not given),-0.0728%,–
Cc1ccc(-c2nc3ccc(C)cn3c2CC(=O)N(C)C)cc1,2.14%,–
